From PubChem
Only some compounds are listed: those with a hit (about 7.8% of all), similar ones and a draw of the others.
sEH inhibitor: inhibitors of human soluble epoxide hydrolase; P34913; recombinant human sEH enzymatic activity assay; inhibition, % at 2 µM; actives 0.34% (n = 91,000); in the data active means inhibition above about 80%
Target sequence (P34913 whole entry, looked up): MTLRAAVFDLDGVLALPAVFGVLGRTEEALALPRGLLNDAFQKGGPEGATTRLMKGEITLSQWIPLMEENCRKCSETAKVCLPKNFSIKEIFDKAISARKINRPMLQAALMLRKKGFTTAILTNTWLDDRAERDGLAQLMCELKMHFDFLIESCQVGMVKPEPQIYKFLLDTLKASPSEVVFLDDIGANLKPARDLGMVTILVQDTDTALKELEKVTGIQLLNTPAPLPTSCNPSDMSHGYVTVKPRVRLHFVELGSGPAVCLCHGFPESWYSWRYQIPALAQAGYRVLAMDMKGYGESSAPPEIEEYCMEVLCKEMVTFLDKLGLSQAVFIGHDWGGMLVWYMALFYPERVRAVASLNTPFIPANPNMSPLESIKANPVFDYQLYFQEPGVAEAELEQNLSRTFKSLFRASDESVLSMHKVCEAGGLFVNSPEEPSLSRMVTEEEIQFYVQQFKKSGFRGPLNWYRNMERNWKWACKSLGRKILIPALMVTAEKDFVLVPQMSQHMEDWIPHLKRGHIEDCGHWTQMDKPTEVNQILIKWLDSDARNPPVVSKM
Cav3 T inh: blocks human Cav3.2 T-type calcium channel; B-score at 10 µM; AID 449739; Cav3.2-expressing cells, Fluo-4 calcium fluorescence FDSS; active compounds read low; O95180; actives 4% (n = 100,000);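 active means single-dose well whose peak fluorescence ratio is a statistical outlier from its plate by either plate-standardised score or position-corrected B-score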
PostGolgi yeast: growth inhibition of a yeast mutant, post-Golgi transport screen; post-Golgi transport phenotypic cell assay; inhibition, % at 10 µM; actives 0.9% (n = 98,000); AID 739;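 further: yeast cells grown in 1536-well plates; yeast grown about 18 h at 30C before absorbance read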
sEH act: activators of human soluble epoxide hydrolase | purified human sEH enzymatic activity, activator screen | activation, % at 2 µM | actives 0.04% (n = 91,000) | AID 717; in the data active means activation above about 37%
PostGolgi ctrl: inhibits growth of the yeast control strain; efflux-deficient yeast background strain, growth absorbance A615, 16 h; inhibition, % at 10 µM; actives 5% (n = 98,000); AID 738
Active calls of the source: *; · = no result given. Unless noted, no stated cut-off is given here; in the data, active means inhibition above about 30%; inactive means the rest.

SMILES | sEH inhibitor | Cav3 T inh | PostGolgi yeast | sEH act | PostGolgi ctrl
COCCNC(=O)c1onc(CSc2cc(C)cc(C)c2)c1C(=O)NCCOC | · | -0.564 | · | · | ·
COC(=O)[C@@H]1C[C@H]2CC[C@H](O)C[C@H]2N1Cc1ccc(C)s1 | · | 1.15 | · | · | ·
COc1ccc(CNC(=O)C(c2ccc(C)o2)N(C(=O)c2csnn2)c2ccc(C(C)C)cc2)cc1 (stereo not given) | 5.3 | -7.08* | 5.0 | -2.7 | -0.1
O=C(c1ccccc1Nc1ccc(SC(F)F)cc1)N1CCCCC1 | 23.3 | -7.05* | -6.4 | -23.5 | 14.3
CCOc1ccc(OCCSc2nc3ccccc3[nH]2)cc1 | 10.6 | -0.815 | · | -8.3 | ·
Cc1cccc(-c2cc3nc4c(c(N5CCC6(CC5)OCCO6)n3n2)CCCC4)c1 | -8.4 | · | · | 6.3 | ·
O=C(CN1CCN(Cc2ccccc2)CC1)c1ccc(Br)cc1 | 1.5 | · | 5.2 | -1.3 | -5.3
CCOC(=O)c1cccc(Nc2ncnc3ccccc23)c1 | 2.6 | 7.32e-05 | · | 0.9 | ·
O=C(O)C[C@H]1c2ccccc2S(=O)(=O)N1C1CCCC1 | · | 0.0766 | · | · | ·
CC(C)C[C@H](NC(=O)OC(C)(C)C)C(=O)N/N=C/C1=Cc2ccccc2OC1C (stereo not given in full) | -1.8 | -4.45* | 8.0 | 1.1 | 27.7
COc1nc(NCc2ccco2)nc(NC2CCCCC2)n1 | 16.1 | -4.04* | · | -14.0 | ·
O=C(CCn1nnc2ccccc21)Nc1nnc(-c2ccccc2F)s1 | 9.0 | -0.111 | -2.7 | -9.1 | 23.1
CCOc1ccc(NC(=O)c2cccc(OC(=S)N3CCC(C)CC3)c2)cc1 | 69.5 | -4.28* | 1.2 | -69.9 | 15.1
N#C/C(=N\Nc1ccccc1Cl)C(=O)c1ccccc1 | -1.6 | · | -3.1 | 4.2 | 48.2*
N#Cc1c(NC(=O)CSc2ncccn2)oc(-c2ccccc2)c1-c1ccccc1 | 14.0 | · | · | -10.9 | ·
COCCn1c(CNc2ccc(F)cc2)nnc1SCC(=O)Nc1ccc(OC)cc1OC | 3.5 | 0.839 | 0.3 | -5.2 | -0.7
O=[N+]([O-])c1ccc(Sc2nccn2Cc2ccccc2)c([N+](=O)[O-])c1 | 15.2 | -1.19 | -0.6 | -16.9 | 16.0
Cc1noc(C)c1S(=O)(=O)Nc1ccc(C(=O)N2CCc3ccccc3C2)cc1 | 1.7 | 0.123 | -1.0 | -0.6 | -4.4
CC(C)Oc1cc(NC(=O)CS(=O)CC(=O)Nc2cccc(C(F)(F)F)c2)c(Cl)cc1Cl (stereo not given) | 3.2 | -3.82* | -10.5 | -2.8 | 8.6
COc1ccc(CNC(=O)COC(=O)C2=COCCO2)cc1 | 14.7 | 1.35 | 37.3* | -12.6 | 9.6
NC(=O)c1sc2nc3c(c(-c4ccc(Cl)cc4)c2c1N)CCCC3 | -9.4 | 0.4 | 6.7 | 11.8 | 34.7*
COc1ccc2[nH]c(=O)c(CNc3cccc(C)c3)cc2c1 | 2.7 | -0.707 | 12.8 | -5.4 | 9.4
CC1CCCCN1S(=O)(=O)c1ccc(NC(=O)c2cccc(-n3cnnn3)c2)cc1 (stereo not given) | · | -2.61 | 7.0 | · | 6.2
CCOC(=O)c1oc2ccc(S(=O)(=O)n3nc(-c4ccc(C)cc4)cc3N)cc2c1C | -4.4 | 0.436 | 9.5 | 3.3 | 32.3*
COc1ccc(NC(=O)CN(C)S(=O)(=O)c2ccc3c(c2)OCCO3)c2ncccc12 | 6.0 | -0.208 | 4.3 | -8.0 | 20.1
SMILES | sEH inhibitor | Cav3 T inh | PostGolgi yeast | sEH act | PostGolgi ctrl
CCSc1nnc(Cc2cc(=O)[nH]c(=O)[nH]2)n1-c1cc(C)ccc1C | -4.1 | 0.407 | -6.4 | 2.6 | 30.1*
COc1ccc(Cl)cc1NC(=O)CSc1nnc(Cc2cccn2C)n1-c1ccc(F)cc1 | · | -6* | 3.7 | · | 32.4*
COc1ccc2cc3cc(C(=O)NCCCN4CCOCC4)oc3nc2c1 | -15.8 | -0.191 | 14.7 | 17.0 | 23.6
COc1ccc(N2CCN(Cc3nc(N)nc(Nc4ccc(C)c(Cl)c4)n3)CC2)cc1 | -9.4 | -5.2* | 0.2 | 7.5 | 14.8
Cc1ccc(Cl)c(OCCCCN(C)Cc2ccccc2)c1 | -8.6 | -0.439 | 93.0* | 7.0 | 33.8*
Cc1ccc(NC(=O)CSc2nnc(Cc3cccn3C)n2-c2ccc(F)cc2)c(C)c1 | 61.1 | -10.2* | 3.2 | -59.7 | 10.7
CC1CCN(CCCNC(=O)c2ccc(CSCc3cccc(Cl)c3)o2)CC1 | -12.9 | -2.72 | 5.3 | 9.9 | 2.4
CCCC(=O)c1ccc(N2CCN(C(=O)c3ccc(Br)cc3)CC2)c(F)c1 | 5.3 | 0.0985 | 7.7 | -5.7 | -0.3
O=C(CN1CCN(c2ccc(Cl)cc2)CC1)Nc1ccc(F)cc1 | -11.1 | -4.5* | -5.1 | 5.2 | 15.7
CC(Nc1cc(N2CCN(C(=O)C(C)(C)C)CC2)ccc1[N+](=O)[O-])c1ccccc1 (stereo not given) | 18.3 | -4.23* | -0.3 | -14.8 | 26.8
Cc1c(Cl)c([N+](=O)[O-])nn1CC(=O)NC12CC3CC(CC(C3)C1)C2 | 0.1 | -3.77* | 6.4 | 1.1 | 12.6
COc1ccccc1NCCC(=O)OCC(=O)Nc1ccc(Cl)cn1 | · | -0.966 | -4.5 | · | 10.7
O=C(Nc1nn(Cc2ccc(Cl)cc2)cc1Br)c1ccc(COc2ccccc2Cl)o1 | 3.9 | -6.24* | 4.2 | -5.5 | 2.2
Cc1ccc(C2(C(F)(F)F)N=C3Sc4cc(C)ccc4N3C(=O)N2)cc1 (stereo not given) | -13.6 | · | 0.7 | 13.2 | 4.8
CCCn1nnc(NC(=O)c2cccc(OCc3ccccc3)c2)n1 | 17.8 | -1.31 | -6.1 | -15.9 | 10.7
CC(c1ccccc1)N1C(=O)c2ccc(C(=O)NCc3ccco3)cc2C1=O (stereo not given) | 20.2 | -3.9* | -0.3 | -17.6 | 23.2
CC(C)(C)NC(=O)C(c1ccco1)N(C(=O)Cn1nnc(-c2ccc(F)cc2)n1)c1ccccc1 (stereo not given) | -8.0 | · | · | 11.9 | ·
CCC(C(=O)NC1CCCC1)N(C(=O)Cn1nnc(-c2ccc(C)cc2)n1)C1CCCC1 (stereo not given) | 4.6 | -6.54* | · | 0.8 | ·
COc1ccc(CNC(=O)COC(=O)c2cc(-c3cccs3)nc3ccccc23)cc1OC | -4.6 | -0.878 | 2.0 | 8.4 | 8.0
COc1cccc(CNC(=O)CSCc2cnn(-c3ccccc3)c2-n2cccc2)c1 | 22.6 | -5.29* | -2.9 | -20.1 | 23.4
CCCCCCN(C(=O)CCCCCN1C(=O)NC(c2ccccc2)C(C(=O)OCc2ccccc2)=C1C)C(C(=O)NCCCC)c1ccc(OCC(=O)OC)c(C(=O)OC)c1 (stereo not given) | · | -1.8 | · | · | ·
CC(C)(C)CC(=O)Nc1ccc(Nc2ccccc2)cc1 | 32.9 | -3.18 | 3.2 | -33.1 | -3.9
CCC(C(=O)NC(C)(C)C)N(C(=O)Cn1nnc(-c2ccccc2F)n1)c1cccc2c1CCCC2 (stereo not given) | 5.7 | -2.05 | 3.8 | -5.2 | 1.4
CC(CC(=O)Nc1nncs1)c1ccccc1 (stereo not given) | 14.9 | -0.516 | · | -10.5 | ·
O=C(COC(=O)C1CC2C=CC1C2)Nc1ccc2c(c1)OC(F)(F)O2 (stereo not given) | 30.1 | -5.49* | -10.1 | -27.4 | -5.9
O=C(NCc1cccnc1)c1ccccn1 | 3.4 | 0.56 | -37.1 | -0.5 | -5.5
c1ccc(-c2n[nH]c(-c3ccccc3)c2-c2nc3ccccc3[nH]2)cc1 | -1.8 | -5.18* | 8.3 | 1.3 | 12.9
O=C(CS(=O)(=O)Cc1ccccc1)N1CCN(c2cccc(C(F)(F)F)c2)CC1 | 1.5 | -4.32* | -3.9 | -1.9 | 2.7
N#CCSc1nnc(COc2ccc3ccccc3c2)o1 | -6.1 | -0.658 | -10.3 | 4.8 | 14.2
